# Experimental data published in PubChem BioAssay (NCI).
# About 79,000 compounds went through this panel and 15% of them were active in at least one assay; those are over-represented in the sample as a whole. Unmarked numbers belong to inactive results. Calls of active or inactive are those of the source. Rule as the data show it: active = growth inhibition above about 70%; inactive = the rest.
# Key:
# [1] = NCI Yeast Anticancer Drug Screen. Data for the rad52 strain (AID 147);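 also: 0% = growth of vehicle-treated control cultures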; settings: S. cerevisiae rad52 mutant growth inhibition, stronger effect = higher value
# In short: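 Measured: yeast growth inhibition. System: strain with a defined DNA damage repair alteration. Reference: vehicle-treated control cultures.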
# [2] = NCI Yeast Anticancer Drug Screen. Data for the wt1 strain (AID 149);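 also: 0% = growth of vehicle-treated wt1 cultures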; settings: S. cerevisiae wt1 strain (SPY 50644) growth inhibition, stronger effect = higher value
# In short: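 The wt1 strain was treated with compounds, and growth was compared with vehicle-treated cultures to give inhibition.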
# [3] = NCI Yeast Anticancer Drug Screen. Data for the rad50EPP+ strain (AID 151);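 also: 0% = growth of vehicle-treated control cultures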; settings: S. cerevisiae rad50 mutant strain, stronger effect = higher value
# In short: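 One strain with a rad50 alteration (rad50EPP+) was compound-treated, its growth then compared to that of vehicle controls.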
# [4] = NCI Yeast Anticancer Drug Screen. Data for the mgt1 strain (AID 153); settings: S. cerevisiae mgt1 mutant growth inhibition, stronger effect = higher value
# In short: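 After exposure of the mgt1 yeast mutant to compound, growth was measured and reported as inhibition compared with vehicle controls.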
# [5] = NCI Yeast Anticancer Drug Screen. Data for the rad50 strain (AID 155);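 also: 0% = growth of vehicle-only cultures of the same strain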; settings: S. cerevisiae rad50 strain growth inhibition, stronger effect = higher value
# In short: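 Cells are treated with compound, grown, and their growth is then scored against vehicle-only cultures of the same repair-deficient yeast strain.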
# [6] = NCI Yeast Anticancer Drug Screen. Data for the mec2-1 strain (AID 157); settings: S. cerevisiae mec2-1 strain, stronger effect = higher value
# In short: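 Test agents were screened against the mec2-1 yeast strain, with defined DNA repair or cell cycle alteration. Growth was scored as inhibition against vehicle-only controls.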
# [7] = NCI Yeast Anticancer Drug Screen. Data for the rad14 strain (AID 159);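 also: 0% = growth of vehicle-treated control cultures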; settings: S. cerevisiae rad14 strain growth inhibition, stronger effect = higher value
# In short: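 Readout: yeast growth inhibition, referenced to vehicle-only cultures. Strain bears a defined alteration in DNA damage repair.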
# [8] = NCI Yeast Anticancer Drug Screen. Data for the sgs1 mgt1 strain (AID 161);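 also: 0% = growth of cultures given vehicle only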; settings: S. cerevisiae sgs1 mgt1 strain, stronger effect = higher value
# In short: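 Mutant yeast exposed to compound; growth scored against vehicle-only wells.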
# [9] = NCI Yeast Anticancer Drug Screen. Data for the CLN2oe strain (AID 163);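 also: 0% = growth of vehicle-only control cultures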; settings: S. cerevisiae CLN2oe strain, stronger effect = higher value
# In short: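 Here, growth inhibition in a cell-cycle-altered yeast strain after compound exposure was quantified against vehicle control growth.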
# [10] = NCI Yeast Anticancer Drug Screen. Data for the cln2 rad14 strain (AID 165);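 also: 0% = growth equal to vehicle treated cultures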; settings: S. cerevisiae cln2 rad14 strain, stronger effect = higher value
# In short: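 Growth of compound-exposed yeast (cln2 rad14 genotype) measured and expressed as inhibition relative to vehicle.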
# [11] = NCI Yeast Anticancer Drug Screen. Data for the bub3 strain (AID 167); settings: S. cerevisiae bub3 mutant strain, stronger effect = higher value
# In short: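 Part of a panel of yeast mutants defective in DNA damage repair or cell cycle regulation. Each strain is grown with compound, and inhibition is calculated relative to solvent-treated cultures.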
# [12] = NCI Yeast Anticancer Drug Screen. Data for the wt2 strain (AID 169);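 also: 0% = growth of vehicle-treated yeast cultures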; settings: S. cerevisiae wt2 strain growth inhibition, stronger effect = higher value
# In short: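 Genetically defined yeast strains from a DNA-repair/cell-cycle panel were used. Compound-exposed yeast growth was measured, and the inhibition was calculated relative to vehicle treatment.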
# [13] = NCI Yeast Anticancer Drug Screen. Data for the mlh1 strain (AID 171);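 also: 0% = growth of vehicle-treated control cultures of the same strain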; settings: S. cerevisiae mlh1 strain growth inhibition, stronger effect = higher value
# In short: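 Here the genetically defined yeast mutant is grown with each compound, and the extent to which its growth falls below that of vehicle-exposed cells is reported.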
# [14] = NCI Yeast Anticancer Drug Screen. Data for the sgs1 strain (AID 173);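 also: 0% = growth of vehicle-only control cultures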; settings: S. cerevisiae sgs1 mutant, stronger effect = higher value
# In short: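 Relative growth inhibition, referenced to vehicle, was determined in a yeast strain with a defined alteration affecting DNA damage repair or cell cycle control after compound exposure.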
# [15] = NCI Yeast Anticancer Drug Screen. Data for the mlh1 rad18 strain (AID 175); settings: S. cerevisiae mlh1 rad18 strain growth inhibition, stronger effect = higher value
# In short: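 In this whole-cell yeast screen, a strain with altered DNA damage repair is challenged with compound, and its growth is measured against matched vehicle-treated controls.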
# [16] = NCI Yeast Anticancer Drug Screen. Data for the rad18 strain (AID 177); settings: S. cerevisiae rad18 mutant growth inhibition, stronger effect = higher value
# In short: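 Screen uses a yeast strain with a defined lesion in DNA damage repair; compound effect is read as loss of growth compared to untreated vehicle cultures.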
# [17] = at 5.0 µM (retest, dose inferred, filed as 0.5)
# [18] = at 50.0 µM (retest, dose inferred, filed as 5.0)
smiles,measurement,setting,value
O=[N+]([O-])c1ccc2[nH]c3c(-c4ccccc4)nccc3c2c1,growth inhibition,[1]; at 1.2 µM,-1%
same,growth inhibition,[1]; at 3.7 µM,8%
same,growth inhibition,[1]; at 11.0 µM,96% (active)
same,growth inhibition,[1]; at 33.0 µM,97% (active)
same,growth inhibition,[1]; at 100.0 µM,97% (active)
same,growth inhibition,[2]; at 1.2 µM,-4%
same,growth inhibition,[2]; at 3.7 µM,-8%
same,growth inhibition,[2]; at 11.0 µM,87% (active)
same,growth inhibition,[2]; at 33.0 µM,94% (active)
same,growth inhibition,[2]; at 100.0 µM,92% (active)
same,growth inhibition,[3]; at 1.2 µM,20%
same,growth inhibition,[3]; at 3.7 µM,43%
same,growth inhibition,[3]; at 11.0 µM,68%
same,growth inhibition,[3]; at 33.0 µM,79% (active)
same,growth inhibition,[3]; at 100.0 µM,79% (active)
same,growth inhibition,[4]; at 1.2 µM,-2%
same,growth inhibition,[4]; at 3.7 µM,-4%
same,growth inhibition,[4]; at 11.0 µM,94% (active)
same,growth inhibition,[4]; at 33.0 µM,97% (active)
same,growth inhibition,[4]; at 100.0 µM,97% (active)
same,growth inhibition,[5]; at 1.2 µM,-3%
same,growth inhibition,[5]; at 3.7 µM,2%
same,growth inhibition,[5]; [17],10%
same,growth inhibition,[5]; at 11.0 µM,92% (active)
same,growth inhibition,[5]; at 33.0 µM,96% (active)
same,growth inhibition,[5]; [18],96% (active)
same,growth inhibition,[5]; at 50.0 µM,98.8% (active)
same,growth inhibition,[5]; at 100.0 µM,96% (active)
same,growth inhibition,[6]; at 1.2 µM,-4%
same,growth inhibition,[6]; at 3.7 µM,-6%
same,growth inhibition,[6]; [17],-5%
same,growth inhibition,[6]; at 11.0 µM,96% (active)
same,growth inhibition,[6]; at 33.0 µM,98% (active)
same,growth inhibition,[6]; [18],97% (active)
same,growth inhibition,[6]; at 50.0 µM,91.2% (active)
same,growth inhibition,[6]; at 100.0 µM,98% (active)
same,growth inhibition,[7]; at 1.2 µM,-1%
same,growth inhibition,[7]; at 3.7 µM,-1%
same,growth inhibition,[7]; at 11.0 µM,85% (active)
same,growth inhibition,[7]; at 33.0 µM,96% (active)
same,growth inhibition,[7]; at 100.0 µM,95% (active)
same,growth inhibition,[8]; [17],10%
same,growth inhibition,[8]; [18],98% (active)
same,growth inhibition,[8]; at 50.0 µM,93% (active)
same,growth inhibition,[9]; at 1.2 µM,-8%
same,growth inhibition,[9]; at 3.7 µM,38%
same,growth inhibition,[9]; at 11.0 µM,96% (active)
same,growth inhibition,[9]; at 33.0 µM,96% (active)
same,growth inhibition,[9]; at 100.0 µM,96% (active)
same,growth inhibition,[10]; [17],-10%
same,growth inhibition,[10]; [18],96% (active)
same,growth inhibition,[10]; at 50.0 µM,98.3% (active)
same,growth inhibition,[11]; at 1.2 µM,10%
same,growth inhibition,[11]; at 3.7 µM,90% (active)
same,growth inhibition,[11]; [17],52%
same,growth inhibition,[11]; at 11.0 µM,96% (active)
same,growth inhibition,[11]; at 33.0 µM,97% (active)
same,growth inhibition,[11]; [18],97% (active)
same,growth inhibition,[11]; at 50.0 µM,98.8% (active)
same,growth inhibition,[11]; at 100.0 µM,96% (active)
same,growth inhibition,[12]; at 1.2 µM,0%
same,growth inhibition,[12]; at 3.7 µM,43%
same,growth inhibition,[12]; at 11.0 µM,96% (active)
same,growth inhibition,[12]; at 33.0 µM,98% (active)
same,growth inhibition,[12]; at 100.0 µM,98% (active)
same,growth inhibition,[13]; at 1.2 µM,-2%
same,growth inhibition,[13]; at 3.7 µM,15%
same,growth inhibition,[13]; at 11.0 µM,96% (active)
same,growth inhibition,[13]; at 33.0 µM,97% (active)
same,growth inhibition,[13]; at 100.0 µM,97% (active)
same,growth inhibition,[14]; at 1.2 µM,-12%
same,growth inhibition,[14]; at 3.7 µM,0%
same,growth inhibition,[14]; at 11.0 µM,93% (active)
same,growth inhibition,[14]; at 33.0 µM,97% (active)
same,growth inhibition,[14]; at 100.0 µM,96% (active)
same,growth inhibition,[15]; [17],3%
same,growth inhibition,[15]; [18],96% (active)
same,growth inhibition,[15]; at 50.0 µM,97.8% (active)
same,growth inhibition,[16]; at 1.2 µM,-1%
same,growth inhibition,[16]; at 3.7 µM,-4%
same,growth inhibition,[16]; at 11.0 µM,95% (active)
same,growth inhibition,[16]; at 33.0 µM,96% (active)
same,growth inhibition,[16]; at 100.0 µM,97% (active)
